Data from PubChem BioAssay (Tox21).
Several values for one entry are separate records, joined by “and”; a condition that tells them apart may be missing. Equal entries are not always repeated. Inconclusive results are not listed. Entries that show only a call come without a potency. Some structures have more than one record in an assay (separate samples or runs), and their calls can disagree. Activity calls are given as the source filed them. The call rests on the fitted dose curve; in most records, active means well fitted activation curve with a large enough effect in the repeat runs; inconclusive means weak or mixed curves; inactive means flat fitted curve, though single readings scatter.

Assay: A CellTox Green Cytotoxicity Assay to monitor cytotoxicity in HEK293 cells - 40 hour (AID 1224871); further: nearly all actives have a fitted effect of over 45% in size
Conditions: CellTox Green fluorescence; series mostly up to 76.8 µM; cytotoxicity increase: at the top concentration
Excerpt: National Center for Advancing Translational Sciences [NCATS]
NIH Chemical Genomics Center [NCGC]
U.S. Environmental Protection Agency [EPA]
National Institutes of Environmental Health Sciences [NIEHS]
National Toxicology Program [NTP]
Cell-based models are critical for drug discovery. Determining the natural cytotoxic effects resulting from test compounds is an essential research activity. A CellTox Green Cytotoxicity Assay to monitor cytotoxicity in real time of continues cell culture during 40 hours of the compound treatment was used to screen Tox21 10K library compounds in Hek293 cells. CellTox Green Cytotoxicity Assay is a nonlytic, homogeneous, biofluorescent method to measure cytotoxicity in cell culture after experimental manipulation. The assay system uses a proprietary asymmetric cyanine dye that is excluded from viable cells but preferentially stains the dead cell's DNA. […] Viable cells produce no appreciable increases in fluorescence. Therefore, the fluorescence signal produced by the binding interaction with dead cell DNA is proportional to cytotoxicity.
The mixture of Hek293 cell suspension and reagents were dispensed at 600cells/6 ul/well in 1536-well tissue culture treated black solid bottom plates using a Multidrop dispenser. After the assay plates were incubated at a 37 C/5% CO2 incubator for 5 hours, 23 nL of compounds dissolved in DMSO, positive and negative controls was transferred to the assay plate by a pintool work station. The plates were incubated at 37 C for 40 hours. The fluorescence intensity were measured at 0h, 8h, 16h, 24h, 32h and 40h time points using ViewLux plate reader during compound treatment.
Potency means the concentration at half of the fitted maximal effect.

| Compound | Potency | cytotoxicity increase |
| --- | --- | --- |
| CC(C)(C)c1ccccc1O | 39.4 µM (active) | – |
| COC(=O)c1sccc1S(=O)(=O)NC(=O)Nc1nc(C)nc(OC)n1 | inactive | – |
| CCOCN(C(=O)CCl)c1c(C)cccc1CC | – | 9.03% (inactive) |
| Oc1cc(Cl)ccc1Oc1ccc(Cl)cc1Cl | 44.7 µM (active) | – |
| O=P(Oc1ccccc1)(Oc1ccccc1)Oc1ccccc1 | inactive | – |
| c1nc[nH]n1 | inactive | – |
| c1ccc(-c2cccc(-c3ccccc3)c2)cc1 | inactive | – |
| CC(C)C(=O)OCC(C)(C)C(OC(=O)C(C)C)C(C)C (stereo not given) | inactive | – |
| C[C@]12CCC(=O)C(O)=C1CC[C@@H]1[C@@H]2CC[C@]2(C)C(=O)CC[C@@H]12 | inactive | – |
| O=C(O)CC[N+](=O)[O-] | inactive | – |
| CC(O)CCO (stereo not given) | inactive | – |
| NNC(N)=S | inactive | – |
| CN(C)C(=O)Nc1ccc(Cl)cc1 | inactive | – |
| O=[N+]([O-])c1cccc2ccccc12 | inactive | – |
| CCc1cccc(CC)c1N(COC)C(=O)CCl | inactive | – |
| OCC(O)CO | inactive | – |
| NC(=S)Nc1ccccc1 | 49.8 µM (active) and inactive | – |
| Cc1cccc(N)c1N | inactive | – |
| O=[N+]([O-])c1ccc(O)c([N+](=O)[O-])c1 | – | -1.52% (inactive) |
| CC(C)(c1cc(Cl)c(O)c(Cl)c1)c1cc(Cl)c(O)c(Cl)c1 | – | 16.7% (inactive) |

| Compound | Potency | cytotoxicity increase |
| --- | --- | --- |
| Nn1cnnc1 | inactive | – |
| Cc1ccc(N)c(N)c1 | inactive | – |
| O=[N+]([O-])c1c(Cl)c(Cl)c(Cl)c(Cl)c1Cl | 21.8 µM (active) and inactive | – |
| CCCCCCCCOC(=O)c1ccccc1C(=O)OCCCCCCCC | inactive | – |
| c1ccc(P(c2ccccc2)c2ccccc2)cc1 | inactive | – |
| Nc1ccncc1 | inactive | – |
| CCC(CC)Nc1c([N+](=O)[O-])cc(C)c(C)c1[N+](=O)[O-] | inactive | – |
| CCCCCCCCC(=O)NCc1ccc(O)c(OC)c1 | inactive | – |
| O=C1C=CC(=O)C=C1 | inactive | – |
| C=CCc1ccc(OC)cc1 | inactive | – |
| CNC(=O)N(C)c1nnc(C(C)(C)C)s1 | inactive | – |
| Cc1ccc(OP(=O)(Oc2ccc(C)cc2)Oc2ccc(C)cc2)cc1 | inactive | – |
| N#CC(Br)Br | inactive | – |
| NCc1cccnc1 | inactive | – |
| CCCCC(CC)COC(=O)Cl (stereo not given) | inactive | – |
| Nc1ccc(Cl)c(Cl)c1 | inactive | – |
| O=Cc1ccco1 | 21.1 µM (active) | – |
| O=C(O)C(F)(F)C(F)(F)C(F)(F)C(F)(F)C(F)(F)C(F)(F)C(F)(F)F | inactive | – |
| CCC(=O)O[C@H]1CC[C@H]2[C@@H]3CCC4=CC(=O)CC[C@]4(C)[C@H]3CC[C@]12C | 19.5 µM (active) and 21.3 µM (active) | – |
| C=C(C)C(=O)OCC1CO1 (stereo not given) | inactive | – |
